{"source": "PubChem BioAssay (NCI)", "note": "Compounds without any hit were thinned out: in the full panel of roughly 83,000, 20% have a hit.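 Cell lines were cultured in 96-well plates, exposed to a single compound concentration, and assessed for percent growth 48 hours later.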 The source made the active and inactive calls. Rule for the calls: active = growth percent below 10; inactive = the rest.", "data": [{"test_system": "SK-MEL-5 melanoma", "test": "NCI-60 one-dose screen, 48 h (100 = growth as untreated, 0 = no growth, -100 = all killed)", "conditions": "10 µM unless noted", "values": [{"smiles": "N/C(=N\\c1nc2ccccc2[nH]1)NC(=O)Cc1cccc2ccccc12", "growth": "82.2% (inactive)"}, {"smiles": "CC1(C)CC[C@]2(C(N)=O)CC[C@]3(C)C(=CC[C@@H]4[C@@]5(C)C/C(=C/c6ccncc6)C(=O)C(C)(C)[C@@H]5CC[C@]43C)[C@@H]2C1", "growth": "-71.1% [100 µM] (active)"}, {"smiles": "Cc1ccc(C2=C/C(=C/c3ccc(Br)cc3)C(=O)N2CCc2ccc(S(N)(=O)=O)cc2)cc1", "growth": "94.7% (inactive)"}, {"smiles": "Cc1ccc(NCCN2CCCCC2)c2c(=O)c3ccccc3sc12", "growth": "-92.2% (active)"}, {"smiles": "CC1(C)CC(=O)c2c(ccc(C(=O)C[C@@H](N)CO)c2N)O1", "growth": "29.4% (inactive)"}, {"smiles": "CCCCC1COc2cccc3c2N1C=C/C3=C\\C(=O)n1ccc2ccccc21", "note": "(stereo not given)", "growth": "78.5% (inactive)"}, {"smiles": "CC(C)CSc1ncnc2nc[nH]c12", "growth": "95.6% (inactive)"}, {"smiles": "CC1(C)CC[C@]2(C(=O)O)CC[C@]3(C)C(=CC[C@@H]4[C@@]5(C)C/C(=C/c6cccnc6)[C@H](O)C(C)(C)[C@@H]5CC[C@]43C)[C@@H]2C1", "growth": "-77.1% [100 µM] (active)"}, {"smiles": "COc1ccc(C=C2c3ccccc3-c3ccccc32)cc1", "growth": "60.3% (inactive)"}, {"smiles": "C#C[C@]1(O)CC[C@H]2[C@@H]3CC=C4c5nc(Nc6ccc(OC)cc6OC)sc5CC[C@]4(C)[C@H]3CC[C@@]21C", "growth": "-92.2% (active)"}, {"smiles": "CCOC(=O)c1nn(C2CCCCO2)c2ccc(NC(=O)CSc3nc4ccccc4c(=O)[nH]3)cc12", "note": "(stereo not given)", "growth": "98.1% (inactive)"}, {"smiles": "O=c1[nH]cnc2c1ccn2C1OC(CO)C(O)C1O", "note": "(stereo not given)", "growth": "83.1% (inactive)"}, {"smiles": "CCOC(=O)C(=Cc1ccccc1[N+](=O)[O-])C(=O)OCC", "growth": "20.4% (inactive)"}, {"smiles": "Cc1cc(C)c(S(=O)(=O)/N=c2/n(-c3ccccc3)nc3n2CCN3C2=NCCN2)c(C)c1", "growth": "60.4% (inactive)"}, {"smiles": "COC(=O)c1cc2c(=O)[nH]cc3c2c(n1)CCC3", "growth": "104% (inactive)"}, {"smiles": "Cn1cc(-c2noc(C(=O)c3cn(C)c4ncccc34)n2)c2ccccc21", "growth": "87.9% (inactive)"}, {"smiles": "O=c1cc(-c2ccccc2)oc2cc(OCc3cn(Cc4ccc(F)cc4)nn3)cc(O)c12", "growth": "84.5% [100 µM] (inactive)"}, {"smiles": "Cc1ccc(Cn2c(O)c(N=NC(=O)c3ccc(S(N)(=O)=O)cc3)c3ccccc32)cc1", "growth": "98.5% (inactive)"}, {"smiles": "CC[C@]12C=CCN3CC[C@@]4(c5ccc(OC)cc5N(C)[C@H]4[C@@](O)(C(=O)OC)[C@@H]1OC(=O)CCC(=O)O[C@H]1CC[C@H]4[C@@H]5CCC6=CC(=O)CC[C@@H]6[C@H]5CC[C@]14C)[C@@H]32", "growth": "-95.3% [100 µM] (active)"}, {"smiles": "CCC(Br)(CC)C(=O)c1ccc(OCC(=O)O)c(Cl)c1Cl", "growth": "97.7% (inactive)"}, {"smiles": "Oc1c(CNCCNCc2cc(Cl)cc(Cc3ccccc3)c2O)cc(Cl)cc1Cc1ccccc1", "growth": "-13.2% (active)"}, {"smiles": "CCc1ccc(-c2ccc(COc3ccc(CC4SC(=O)NC4=O)cc3)cc2)cc1", "note": "(stereo not given)", "growth": "39.8% (inactive)"}, {"smiles": "Cn1cc(-c2noc(-c3cn(C)c4ncc(F)cc34)n2)c2ccccc21", "growth": "82.8% (inactive)"}, {"smiles": "Clc1ccc2nc(-c3ccc(-c4ccc(/C=N/NC5=NCCN5)cc4)s3)cn2c1", "growth": "93% (inactive)"}, {"smiles": "CC(C)CCSc1nc(N)nc2nc[nH]c12", "growth": "93.2% (inactive)"}]}]}
